Assay results from PubChem BioAssay (Tox21).
Where “and” joins values, the source holds several entries; their conditions need not be identical. Equal entries are not always repeated. Inconclusive results are not listed. Entries that show only a call come without a potency. More than one record can exist for a structure, and the calls need not agree. Calls of active or inactive are those of the source. Unless noted, calls follow the shape of the full dose curve.

Legend:
[1] = Nuclear factor erythroid 2-related factor 2/antioxidant responsive element (Nrf2/ARE) small molecule agonists: qHTS cell viability counter screen in human keratinocytes (AID 1919968; active = well fitted curve in the direction sought with a large enough effect in the repeat runs; an effect the other way counts as inactive or inconclusive; also: nearly all actives have a fitted effect of over 55% in size; also: potency is read from the fitted curve at half-maximal effect)
Outline: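 Seed 1,500 KeratinoSens cells per well, then incubate 5 h at 37 C/5% CO2. Add compounds in DMSO and incubate 23 h. Add CellTiter-Fluor, wait 1 h and read fluorescence.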

[2] = Nuclear factor erythroid 2-related factor 2/antioxidant responsive element (Nrf2/ARE) small molecule agonists: luciferase reporter gene qHTS assay in human keratinocytes (AID 1919969); also: nearly all actives have a fitted effect of over 35% in size; also: potency is read from the fitted curve at half-maximal effect
[3] = target: Gonadotropin-releasing hormone receptor (Homo sapiens) (UniProt P30968); assay: Human gonadotropin-releasing hormone receptor (GnRHR) small molecule agonists, calcium flux assay in GnRHR-HEK293 cells (AID 1920063); also: nearly all actives have a fitted effect of over 35% in size
Sequence of Gonadotropin-releasing hormone receptor (Homo sapiens) (P30968 whole entry, looked up): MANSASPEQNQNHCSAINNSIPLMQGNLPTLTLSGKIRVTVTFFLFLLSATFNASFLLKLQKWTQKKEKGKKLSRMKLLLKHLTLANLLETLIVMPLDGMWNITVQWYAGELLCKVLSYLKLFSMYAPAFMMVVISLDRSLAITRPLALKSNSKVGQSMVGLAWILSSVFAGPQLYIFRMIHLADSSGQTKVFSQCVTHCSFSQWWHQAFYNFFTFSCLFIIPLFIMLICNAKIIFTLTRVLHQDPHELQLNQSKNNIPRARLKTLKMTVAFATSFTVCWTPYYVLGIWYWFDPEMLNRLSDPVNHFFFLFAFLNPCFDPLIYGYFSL
Outline: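 Cells: HEK293 stably expressing human GnRHR. Steps: overnight (18 h) culture, 1 h calcium dye loading at 37 C, compound addition, kinetic fluorescence read at 480/540 nm. Each compound tested at 15 concentrations in triplicate.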

[4] = target: KiSS-1 receptor (Homo sapiens) (UniProt Q969F8); assay: Human kisspeptin (KISS1R) small molecule agonists, calcium flux assay in KISS1R-HEK293 cells (AID 1920064; active = well fitted curve in the direction sought with a large enough effect in the repeat runs; an effect the other way counts as inactive or inconclusive)
Sequence of KiSS-1 receptor (Homo sapiens) (Q969F8 whole entry, looked up): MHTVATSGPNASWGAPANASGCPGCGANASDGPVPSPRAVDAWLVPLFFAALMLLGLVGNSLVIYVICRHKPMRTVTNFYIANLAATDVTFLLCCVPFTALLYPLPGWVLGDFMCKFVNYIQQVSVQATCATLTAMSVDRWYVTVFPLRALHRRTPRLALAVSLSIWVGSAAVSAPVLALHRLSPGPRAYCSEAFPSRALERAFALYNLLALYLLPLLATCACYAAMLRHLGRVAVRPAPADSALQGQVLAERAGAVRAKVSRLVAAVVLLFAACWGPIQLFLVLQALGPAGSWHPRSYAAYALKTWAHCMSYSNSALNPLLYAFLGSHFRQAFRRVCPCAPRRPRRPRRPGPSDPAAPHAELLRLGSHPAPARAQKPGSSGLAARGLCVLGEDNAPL
Outline: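 Cells plated and incubated 18 h; dye added, 1 h at 37 C; compounds in DMSO pinned in; signal read at 480/540 nm every second for 3 min. Each compound tested at 15 concentrations in triplicate.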

[5] = G protein-coupled receptor (GPCR) small molecule agonists, calcium flux assay: HEK293 wild type cell line counter screen (AID 1920065)
Outline: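 Counter-screen of the Tox21 10K library for non-specific calcium release: dye-loaded cells received compounds in DMSO and were monitored by kinetic fluorescence (480/540 nm, 3 min). Fifteen concentrations, run in triplicate.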

[6] = p53 small molecule agonists, cell-based qHTS assay with human liver microsomes (AID 1963577);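 also: p53 response element beta-lactamase reporter cells with liver microsomes plus NADPH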
Outline: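 In this qHTS, p53 response-element beta-lactamase cells receive test compound together with a microsome/NADPH activating system (0.5 mg/mL final each) and are incubated 16 h at 37 C before LiveBLAzer fluorescence detection.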

[7] = p53 small molecule agonists, cell-based qHTS assay with rat liver microsomes (AID 1963578)
Outline: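 Agonist mode in p53RE-bla reporter cells, with compounds co-incubated 16 h at 37 C alongside 0.5 mg/mL rat liver microsomes and 0.5 mg/mL NADPH (final), followed by a 2 h LiveBLAzer detection step.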

[8] = p53 small molecule agonists, cell-based qHTS assay with human liver microsomes: qHTS cell viability counter screen (AID 1963579); also: nearly all actives have a fitted effect of over 45% in size; also: potency is read from the fitted curve at half-maximal effect
Outline: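 Metabolically activated exposure: compounds, human liver microsomes and NADPH (0.5 mg/mL final apiece) were added to p53RE-bla cells seeded 5 h earlier, left 16 h at 37 C, and then assessed for viability by CellTiter-Glo luminescence.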

[9] = p53 small molecule agonists, cell-based qHTS assay with rat liver microsomes: qHTS cell viability counter screen (AID 1963580); also: nearly all actives have a fitted effect of over 45% in size; also: potency is read from the fitted curve at half-maximal effect
Outline: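 Intracellular ATP, by CellTiter-Glo luminescence, defines viability. HCT-116 p53RE-bla cells, 4,000 per well, were compound-treated in the presence of rat liver microsomes and NADPH for 16 h at 37 C.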

[10] = p53 small molecule agonists, cell-based qHTS assay: qHTS cell viability counter screen (AID 1963581); also: nearly all actives have a fitted effect of over 45% in size; also: potency is read from the fitted curve at half-maximal effect
Outline: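 Cells: HCT-116 with p53 response element-driven beta-lactamase. Treatment: 16 h, 37 C, compounds in DMSO. Read: CellTiter-Glo luminescence after 30 min RT.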

[11] = target: 5-hydroxytryptamine receptor 2A (Homo sapiens) (UniProt P28223); assay: 5-hydroxytryptamine receptor 2A (HTR2A) small molecule agonists, cell-based qHTS assay (AID 1963587); also: nearly all actives have a fitted effect of over 30% in size; also: potency is read from the fitted curve at half-maximal effect
Sequence of 5-hydroxytryptamine receptor 2A (Homo sapiens) (P28223 whole entry, looked up): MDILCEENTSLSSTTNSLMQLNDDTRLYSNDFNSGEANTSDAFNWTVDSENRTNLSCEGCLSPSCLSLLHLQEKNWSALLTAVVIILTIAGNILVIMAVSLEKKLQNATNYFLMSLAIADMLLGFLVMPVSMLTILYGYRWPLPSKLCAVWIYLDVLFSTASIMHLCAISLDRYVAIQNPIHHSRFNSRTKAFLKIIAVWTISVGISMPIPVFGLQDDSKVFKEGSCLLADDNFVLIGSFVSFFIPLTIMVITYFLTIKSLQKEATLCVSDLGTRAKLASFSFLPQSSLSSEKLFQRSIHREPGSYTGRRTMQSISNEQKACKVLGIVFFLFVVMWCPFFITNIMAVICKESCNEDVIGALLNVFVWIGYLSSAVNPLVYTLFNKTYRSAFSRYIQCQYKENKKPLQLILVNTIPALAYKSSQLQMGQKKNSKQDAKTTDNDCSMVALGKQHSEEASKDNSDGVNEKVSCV
Outline: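 Kinetic calcium-flux fluorescence (2 min, 1 sec intervals) after compound addition in agonist mode. HTR2A-CHO cells were cultured 18 h, then dye-loaded 1 h at 37 C.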

[12] = target: Muscarinic acetylcholine receptor M1 (Homo sapiens) (UniProt P11229); assay: Cholinergic receptor muscarinic 1 (CHRM1) small molecule antagonists, cell-based qHTS assay (AID 1963588); also: nearly all actives have a fitted effect of over 40% in size
Sequence of Muscarinic acetylcholine receptor M1 (Homo sapiens) (P11229 whole entry, looked up): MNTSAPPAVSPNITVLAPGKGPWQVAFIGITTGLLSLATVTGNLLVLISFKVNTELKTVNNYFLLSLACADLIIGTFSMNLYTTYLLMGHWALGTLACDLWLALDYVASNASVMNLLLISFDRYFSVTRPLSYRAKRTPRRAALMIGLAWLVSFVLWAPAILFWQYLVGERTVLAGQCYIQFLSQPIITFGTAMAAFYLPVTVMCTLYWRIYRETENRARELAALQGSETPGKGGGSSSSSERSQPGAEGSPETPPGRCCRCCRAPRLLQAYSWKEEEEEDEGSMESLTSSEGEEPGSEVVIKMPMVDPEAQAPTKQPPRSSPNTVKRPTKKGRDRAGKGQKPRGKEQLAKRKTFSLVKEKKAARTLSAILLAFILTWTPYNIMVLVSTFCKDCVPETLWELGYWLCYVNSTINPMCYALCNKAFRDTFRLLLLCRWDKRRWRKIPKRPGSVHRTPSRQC
Outline: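 CHRM1-CHO calcium-flux assay, antagonist mode. Cells were seeded 18 h, dye-loaded 1 h at 37 C and given compound for 5 min at RT, then acetylcholine was added at 50nM. FDSS fluorescence was read 3 min; 15 concentrations, three runs.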

[13] = target: Muscarinic acetylcholine receptor M1 (Homo sapiens) (UniProt P11229); assay: Cholinergic receptor muscarinic 1 (CHRM1) small molecule agonists, cell-based qHTS assay (AID 1963589); also: nearly all actives have a fitted effect of over 35% in size
Outline: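 Agonist-mode qHTS in CHO cells stably carrying human muscarinic M1. Intracellular calcium is tracked by fluorescence every second after compound transfer; each compound runs at 15 concentrations in three independent runs.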

[14] = cAMP Responsive Elements (CRE) small molecule agonists, cell-based qHTS assay (AID 1963590)
Outline: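 Agonist mode qHTS in CRE-bla HEK 293T cells: compounds dosed from DMSO for 3 h at 37 C/5% CO2, followed by LiveBLAzer B/G FRET substrate for 2 h at room temperature.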

[15] = cAMP Responsive Elements (CRE) small molecule antagonists, cell-based qHTS assay (AID 1963591; active = well fitted inhibition curve with a large enough effect in the signal ratio in the repeat runs, not every such curve was filed as active; the % refers to the signal ratio)
Outline: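 Antagonist mode: test compounds are co-incubated with the adenylyl cyclase activator NKH477 (0.25 uM final) on CRE-bla HEK293T cells for 3 h at 37 °C, followed by LiveBLAzer substrate loading.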

[16] = target: Beta-2 adrenergic receptor (Homo sapiens) (UniProt P07550); assay: Adrenergic beta2 receptor (ADRB2) small molecule antagonists, cell-based qHTS assay (AID 1963592); also: series mostly up to about 92 µM; nearly all actives have a fitted effect of over 50% in size
Sequence of Beta-2 adrenergic receptor (Homo sapiens) (P07550 whole entry, looked up): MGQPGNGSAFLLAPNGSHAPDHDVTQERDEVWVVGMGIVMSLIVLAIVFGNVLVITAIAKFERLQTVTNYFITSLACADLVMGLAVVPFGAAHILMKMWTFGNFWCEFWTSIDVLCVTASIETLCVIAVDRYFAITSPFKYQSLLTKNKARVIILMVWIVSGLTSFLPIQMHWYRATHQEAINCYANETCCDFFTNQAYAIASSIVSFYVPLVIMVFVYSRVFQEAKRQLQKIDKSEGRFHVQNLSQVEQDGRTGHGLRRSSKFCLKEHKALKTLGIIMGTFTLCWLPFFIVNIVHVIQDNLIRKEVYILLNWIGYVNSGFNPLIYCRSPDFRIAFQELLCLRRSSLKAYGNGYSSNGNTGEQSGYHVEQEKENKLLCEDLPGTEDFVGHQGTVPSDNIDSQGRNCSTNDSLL
Outline: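 Cells (CHO, stable ADRB2 overexpression) incubated 18-20hr at 37C; compounds added from DMSO; agonist mix (1nM isoproterenol, 100uM IBMX, 25uM Ro-20-1724) added; 0.5hr RT; d2-cAMP and anti-cAMP-cryptate added; 1hr RT; 665/615 nm read.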

[17] = target: Beta-2 adrenergic receptor (Homo sapiens) (UniProt P07550); assay: Adrenergic beta2 receptor (ADRB2) small molecule agonists, cell-based qHTS assay (AID 1963593);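 also: CHO cells stably overexpressing human ADRB2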
Outline: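 CHO cells stably over-expressing ADRB2 were plated overnight at 37C, then dosed with compounds plus a stimulation mix containing 100uM IBMX and 25uM Ro-20-1724 for 0.5hr at room temperature. cAMP was measured by HTRF competition, 1hr.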

[18] = target: D(2) dopamine receptor (Homo sapiens) (UniProt P14416); assay: Dopamine D2 receptor (DRD2) small molecule agonists, cell-based qHTS assay (AID 1963594); also: nearly all actives have a fitted effect of over 35% in size
Sequence of D(2) dopamine receptor (Homo sapiens) (P14416 whole entry, looked up): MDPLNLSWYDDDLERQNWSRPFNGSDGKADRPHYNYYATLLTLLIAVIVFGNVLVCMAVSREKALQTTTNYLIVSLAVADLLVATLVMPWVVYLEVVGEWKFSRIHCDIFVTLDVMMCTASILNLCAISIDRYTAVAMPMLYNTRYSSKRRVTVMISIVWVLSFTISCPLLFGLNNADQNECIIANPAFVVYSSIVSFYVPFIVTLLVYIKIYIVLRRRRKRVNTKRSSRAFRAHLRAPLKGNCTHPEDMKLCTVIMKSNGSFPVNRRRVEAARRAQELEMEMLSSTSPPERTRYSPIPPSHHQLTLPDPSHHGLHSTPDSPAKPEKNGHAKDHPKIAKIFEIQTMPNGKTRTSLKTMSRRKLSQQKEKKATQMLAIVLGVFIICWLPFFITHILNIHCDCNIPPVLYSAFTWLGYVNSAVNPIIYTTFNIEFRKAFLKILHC
Outline: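 cAMP accumulation in DRD2-HEK293 cells measured by HTRF after 1 h detection; compounds added 10 min before NKH477 (200nM […]) forskolin-analogue stimulation, 30 min at room temperature, with Ro20-1724 present at 0.1 mM final.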

[19] = target: D(2) dopamine receptor (Homo sapiens) (UniProt P14416); assay: Dopamine D2 receptor (DRD2) small molecule antagonists, cell-based qHTS assay (AID 1963595; active = well fitted inhibition curve with a large enough effect in the signal ratio in the repeat runs, with a control signal flat; the % refers to the signal ratio)
Outline: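 Antagonism was scored as restored cAMP in HEK293-DRD2 cells. These cells were stimulated with 200 nM NKH477 and 12 nM quinpirole for 30 min at room temperature, in the presence of 0.1 mM Ro20-1724.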

| SMILES | Potency [1] | Potency [2] | Potency [3] | Potency [4] | Potency [5] | Potency [6] | Potency [7] | Potency [8] | Potency [9] | Potency [10] | Potency [11] | Potency [12] | Potency [13] | Potency [14] | Potency [15] | Potency [16] | Potency [17] | Potency [18] | Potency [19] |
| --- | --- | --- | --- | --- | --- | --- | --- | --- | --- | --- | --- | --- | --- | --- | --- | --- | --- | --- | --- |
| CC(C)CCCCCCCCCCCCCCC(=O)O | inactive | inactive | inactive | inactive | inactive | inactive | inactive | inactive | inactive | inactive | inactive | inactive | inactive | inactive | inactive | inactive | inactive | inactive | inactive |
| CC(C)CCCCCCc1ccc(O)cc1 | 6.22 µM (active) | 2.48 µM (active) and inactive | inactive | inactive | inactive | inactive | inactive | 41.5 µM (active) | 18.5 µM (active) | 45.8 µM (active) | 44.4 µM (active) and 49 µM (active) | inactive | inactive | – | – | inactive | – | inactive | – |
| CC(N)CN (configuration not stated) | inactive | inactive | inactive | inactive | inactive | inactive | inactive | inactive | inactive | inactive | inactive | inactive | inactive | inactive | – | inactive | inactive | inactive | inactive |
| CCCC1O[C@@H]2C[C@H]3[C@@H]4CCC5=CC(=O)C=C[C@]5(C)[C@H]4[C@@H](O)C[C@]3(C)[C@]2(C(=O)CO)O1 (some centres not stated) | inactive | inactive | inactive | inactive | inactive | inactive | inactive | inactive | inactive | inactive | – | – | – | – | – | inactive | inactive | inactive | inactive |
| C=CCOC(=O)CCCCCCCC | inactive | inactive | inactive | inactive | inactive | inactive | inactive | inactive | inactive | inactive | inactive | inactive | inactive | inactive | inactive | inactive | inactive | inactive | inactive |
| CCCCCCCC(=O)N(C)C | inactive | inactive | inactive | inactive | inactive | inactive | inactive | inactive | inactive | inactive | inactive | inactive | inactive | inactive | inactive | inactive | – | – | inactive |
| O=[N+]([O-])c1cncn1CCN1CCOCC1 | inactive | inactive | inactive | inactive | inactive | inactive | inactive | inactive | inactive | inactive | inactive | inactive | inactive | inactive | inactive | inactive | inactive | inactive | inactive |
| Cc1c(C)c2c(c(C)c1O)CCC(C)(COc1ccc(CC3SC(=O)NC3=O)cc1)O2 (configuration not stated) | inactive | inactive | inactive | inactive | inactive | inactive | inactive | inactive | inactive | inactive | – | – | – | – | – | inactive | inactive | inactive | inactive |
| Nc1cc(-c2ccncc2)c[nH]c1=O | inactive | inactive | inactive | inactive | inactive | inactive | inactive | inactive | inactive | inactive | – | – | – | inactive | inactive | inactive | inactive | inactive | inactive |
| O=S(=O)(O)c1ccc2cc(O)c(S(=O)(=O)O)cc2c1 | inactive | inactive | inactive | inactive | inactive | inactive | inactive | inactive | inactive | inactive | inactive | inactive | inactive | inactive | inactive | inactive | inactive | inactive | inactive |
| O=C(c1ccccc1)C1(O)CCCCC1 | inactive | inactive | inactive | inactive | inactive | inactive | inactive | inactive | inactive | inactive | inactive | inactive | inactive | inactive | inactive | inactive | inactive | inactive | inactive |
| CCCCCCCCCOCC1CO1 (configuration not stated) | inactive | inactive | inactive | inactive | inactive | inactive | inactive | inactive | inactive | inactive | – | inactive | inactive | inactive | inactive | inactive | – | inactive | inactive |
| CC(C)OC(=O)C(O)(CC(=O)O)CC(=O)O | inactive | inactive | inactive | inactive | inactive | inactive | inactive | inactive | inactive | inactive | inactive | inactive | inactive | inactive | inactive | inactive | – | – | inactive |
| Cc1cccc(N(C)C(=S)Oc2ccc3ccccc3c2)c1 | inactive | 21.7 µM (active) | inactive | inactive | inactive | inactive | inactive | inactive | inactive | inactive | – | – | – | inactive | inactive | inactive | – | inactive | inactive |
| CN(C)c1cc(NC(=O)CNC(C)(C)C)c(O)c2c1C[C@H]1C[C@H]3[C@H](N(C)C)C(=O)C(C(N)=O)=C(O)[C@@]3(O)C(=O)C1=C2O | inactive | inactive | inactive | inactive | inactive | inactive | inactive | inactive | inactive | inactive | inactive | inactive | inactive | inactive | inactive | inactive | inactive | inactive | inactive |
